Where “and” joins values, the source holds several entries; their conditions need not be identical. Equal values may be shown once. Inconclusive results are not listed. For part of these data: Entries with a potency or affinity are not part of this list. Calls of active or inactive are those of the source. Unless noted, the rule behind the calls is not given here.
Legend:
[1] = antimalarial activity against Dd2 strain (AID 2302;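 active = growth inhibition above 50% at the single 2 µM test dose, taken to imply half-maximal potency below 2 µM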;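 note: 0% = DMSO untreated growth and 100% = chloroquine plus artemisinin killed control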); conditions: P. falciparum Dd2 in RBCs, LDH growth readout, 72 h; at 2 µM; stronger effect = higher value
[2] = HepG2 cytotoxicity, primary screen, cytotoxicity control for P. falciparum antimalarial project, cell-based, ATP luminescence (AID 2303;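 active = inhibition above 50%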;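 note: 0% = DMSO wells and 100% = digitonin-killed cells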); conditions: HepG2 viability, 24-48 h, at 10 µM, stronger effect = higher value
[3] = target: L-lactate dehydrogenase (Plasmodium falciparum (isolate CDC / Honduras)) (UniProt Q27743); test: PfLDH activity inhibition – cell lysate, 3D7 strain, counter-screen for P. falciparum growth inhibition project (AID 2304);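 note: 0% = vehicle and 100% = reference inhibitor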; conditions: P. falciparum 3D7 crude extract, LDH APAD/NBT absorbance; at 2 µM; stronger effect = higher value
[4] = inhibition of 3D7 malaria parasite growth – strain 3D7 (AID 2306);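 note: 0% = DMSO wells and 100% = chloroquine plus artemisinin control wells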; conditions: P. falciparum 3D7 erythrocytic growth, LDH absorbance, 72 h; at 2 µM; stronger effect = higher value
[5] = target: Calcium-dependent protein kinase 1 (Plasmodium falciparum (isolate 3D7)) (UniProt P62344); test: PfCDPK1 kinase inhibitors, biochemical, TCAMS library (AID 1159585; cut-off not given, nearly all actives have IC50 up to about 0.98 µM;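 note: inhibitors leave more ATP so luminescence rises with inhibition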); conditions: recombinant PfCDPK1, Kinase-Glo ATP depletion luminescence
[6] = target: Plasmodium falciparum protein kinase 6 (PK6, PF3D7_1337100) (UniProt Q8IDW1); test: PfPK6 kinase inhibitors, biochemical, TCAMS library (AID 1159586); conditions: recombinant PfPK6, Kinase-Glo ATP depletion luminescence
[7] = target: Protein kinase 7 (PK7), Plasmodium falciparum 3D7 (PF3D7_0213400) (UniProt Q7YTF7); test: inhibition of Plasmodium PK7 catalytic activity – biochemical, TCAMS antimalarial set, Kinase-Glo luminescence (AID 1159587); conditions: recombinant PfPK7, Kinase-Glo ATP depletion luminescence
[8] = target: Calcium-dependent protein kinase 4 (Plasmodium falciparum (isolate 3D7)) (UniProt Q8IBS5); test: PfCDPK4 kinase inhibitors, biochemical, TCAMS library (AID 1159588; cut-off not given, nearly all actives have IC50 up to about 0.91 µM); conditions: recombinant PfCDPK4, Kinase-Glo ATP depletion luminescence
[9] = tested on: Aerobactin synthetase IucA (Klebsiella pneumoniae); test: IucA aerobactin synthetase inhibitors, biochemical, Tocris library, absorbance (AID 1345561); conditions: purified IucA enzyme assay, absorbance (OD) read-out; stronger effect = lower value;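 tested at 8 µM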;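 note: 100% = enzyme without compound and 0% = no enzyme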
[10] = growth inhibition of DIPG glioma cells, dose response, cell-based, SU-DIPG-XVII, MIPE5.0, CellTiter-Glo, qHTS (AID 1347060; cut-off not given, nearly all actives have AC50 up to about 26 µM;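 note: cells exposed to compound for 48 hours before viability readout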); conditions: SU-DIPG-XVII viability, CellTiter-Glo ATP luminescence
[11] = growth inhibition of DIPG glioma cells, dose response, cell-based, JHH-DIPG-1, MIPE4.0, CellTiter-Glo, qHTS (AID 1347062; cut-off not given, nearly all actives have AC50 up to about 27 µM;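 note: cells exposed to compound for two days before readout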); conditions: JHH-DIPG-1 viability, CellTiter-Glo ATP luminescence
[12] = growth inhibition of DIPG glioma cells, dose response, cell-based, SU-DIPG-IV, MIPE4.0, CellTiter-Glo, qHTS (AID 1347063; cut-off not given, nearly all actives have AC50 up to about 30 µM;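 note: compound exposure lasted 48 hours before the viability readout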); conditions: SU-DIPG-IV viability, CellTiter-Glo ATP luminescence
[13] = viability loss in pontine glioma line – cell-based, SU-DIPG-XXV, MIPE5.0, CellTiter-Glo, qHTS, dose response (AID 1347065; cut-off not given, nearly all actives have AC50 up to about 26 µM;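 note: cells exposed to compound for 48 hours before ATP readout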); conditions: CellTiter-Glo ATP luminescence
[14] = JHH-DIPG-1 glioma cell viability, MIPE5.0 library, CellTiter-Glo luminescence, qHTS (AID 1347067; cut-off not given, nearly all actives have AC50 up to about 26 µM;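 note: cells exposed to compound for 48 hours before readout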); conditions: JHH-DIPG-1 glioma viability, CellTiter-Glo ATP luminescence
[15] = SU-DIPG-XXV glioma cell viability, MIPE5.0 library, qHTS (AID 1347068; cut-off not given, nearly all actives have IC50 up to about 30 µM;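 note: cells exposed to compound for 48 hours before viability readout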)
[16] = sensitizers of A549 cells to miR-34 induction, primary screen, imaging, A549 dox-inducible miR-34, nuclei and caspase counts (AID 1347080;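 active = compounds whose cell count with miR-34 switched on is under 0.7 times the count with it off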); conditions: A549 miR-34 inducible, Hoechst nuclei count, 48 h
[17] = survival rescue of mitochondrial mutant cells in low glucose, primary screen, MELAS cybrids, Rieske KO mouse fibroblasts, CellTiter-Glo (AID 1508586;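 active = mean z-score across replicates of 1.96 or higher in either the MELAS or the Rieske mutant cell line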;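 note: z relative to plate mean and SD of compound and empty wells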)
[18] = viability rescue of complex I mutant cybrids, primary screen, cell-based, galactose medium, ATP luminescence (AID 1645843;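 active = z-score of at least 1.8 in each of two replicates, scored against plate mean and spread of sample wells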;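 note: positive z means more ATP and so rescue of galactose-driven cybrid death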); conditions: complex I mutant cybrid cells, 72 h, stronger effect = higher value
[19] = growth inhibition of DIPG glioma cells, dose response, cell-based, SU-DIPG-XIII, MIPE4.0, CellTiter-Glo, qHTS (AID 1347061; cut-off not given, nearly all actives have AC50 up to about 37 µM;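 note: cells exposed to compound for 48 hours before readout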); conditions: SU-DIPG-XIII viability, CellTiter-Glo ATP luminescence
[20] = growth inhibition of DIPG glioma cells, dose response, cell-based, SU-DIPG-XIII, MIPE5.0, CellTiter-Glo, qHTS (AID 1347064; cut-off not given, nearly all actives have AC50 up to about 23 µM;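 note: cells exposed to compound for 48 hours before the viability read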); conditions: SU-DIPG-XIII viability, CellTiter-Glo ATP luminescence
[21] = polyglutamine-triggered caspase-3 activation inhibitors, cell-based (AID 1583); conditions: polyglutamine-induced caspase-3 activation, cell assay; stronger effect = higher value;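 tested at 10 µM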
[22] = suppressors of polyQ aggregation in yeast, 75Q-TubU reporter (AID 1593); conditions: Yeast 75Q polyglutamine aggregation reporter
[23] = rescue of polyQ-huntingtin neuronal dysfunction in worms, whole organism, C. elegans mechanosensory neurons, N-terminal huntingtin (AID 1599); conditions: touch response, stronger effect = higher value
[24] = inhibitors of mitochondrial cytochrome c release, biochemical, purified mitochondria (AID 1603); conditions: stronger effect = lower value;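 note: mouse liver mitochondria challenged with calcium chloride; signal normalized to the plate average as 100%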
[25] = inhibitors of polyQ protein aggregation (AID 1604); conditions: polyglutamine-induced protein aggregation inhibition assay; stronger effect = higher value; tested at 2.5 µM
[26] = enhancers of glutamate uptake in motor neurons, MN-1 cell line (AID 1612); conditions: MN-1 motor neuron cells, stronger effect = higher value;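 note: tested at 1 µM final; 0% = mean of DMSO vehicle wells on each plate; positive means more glutamate uptake than control and negative means less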
[27] = reducers of polyQ inclusions in PC12 cells, cell-based, NGF-treated PC12, GFPQ80 (AID 1614); conditions: PC12 NGF-treated GFP-polyQ80 inclusion reduction;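 note: lower means fewer inclusions and 0 means no inclusions at all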
[28] = suppressors of polyglutamine aggregation in yeast, 75Q-TubH (AID 1616); conditions: S. cerevisiae 75Q-TubH polyglutamine aggregation suppression; stronger effect = higher value
[29] = modulation of C. elegans fzo-1 (AID 1259413);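 note: fzo-1 mutant C. elegans worms in liquid wells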; conditions: C. elegans fzo-1 modulator screen, mean read-out; stronger effect = higher value
[30] = differential killing of epithelial or mesenchymal cells, primary screen, imaging, PC-3E GFP, TEM4-18 mCherry, co-culture (AID 1345086;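 active = compounds killing one labelled cell type while sparing the other, by normalised counts and ratio limits, not self-fluorescent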;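 note: cells exposed to compound for 72 h before imaging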;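 for red/green cell ratio (normalised): normalised mesenchymal count divided by normalised epithelial count so high means epithelial killing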); conditions: imaging cell counts, at 1 µM
[31] = target: NAD(+) hydrolase SARM1 (Homo sapiens) (UniProt Q6SZW1); test: SARM1 TIR NADase inhibitors, cell lysate, NAD-Glo luminescence (AID 1508614;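 active = compound whose remaining NAD level is above about 45 nM, limit read from the data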;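 note: higher remaining NAD means stronger inhibition of SARM1 NADase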); conditions: SAM-TIR HEK293T lysate NADase, at 1 µM, stronger effect = higher value
[32] = target: Mitogen-activated protein kinase 7 (Homo sapiens) (UniProt Q13164); test: ERK5 transactivation activators in reporter cells, primary screen, cell-based, HTS (AID 1508626;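 active = luciferase signal above three times the same-plate solvent-only control wells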;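 note: luciferase driven by Gal4-ERK5 fusion binding five Gal4 sites before minimal TATA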); conditions: HeLa Gal4-ERK5 transactivation, 18 h, at 5 µM, stronger effect = higher value
[33] = stronger effect = lower value, cell number ratio, induced over uninduced
[34] = measured here: relative caspase fold change +Dox/-Dox
[35] = measured here: total cells with miR-34 induction, stronger effect = lower value
[36] = measured here: total cells without miR-34 induction
[37] = MELAS cybrid survival, CellTiter-Glo 48 h, stronger effect = higher value
[38] = Rieske KO mouse fibroblast survival, CellTiter-Glo 72 h

Sequence of Protein kinase 7 (PK7), Plasmodium falciparum 3D7 (PF3D7_0213400) (Q7YTF7 1-343): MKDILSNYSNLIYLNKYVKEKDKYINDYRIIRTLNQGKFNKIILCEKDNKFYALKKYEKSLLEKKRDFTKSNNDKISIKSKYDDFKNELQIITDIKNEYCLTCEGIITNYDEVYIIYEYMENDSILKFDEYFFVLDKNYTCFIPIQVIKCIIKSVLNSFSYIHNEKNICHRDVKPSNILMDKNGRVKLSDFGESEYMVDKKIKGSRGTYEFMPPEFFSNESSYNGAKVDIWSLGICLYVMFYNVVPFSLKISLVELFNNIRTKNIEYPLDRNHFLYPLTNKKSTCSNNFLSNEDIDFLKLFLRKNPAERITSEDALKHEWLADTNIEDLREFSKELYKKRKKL
Sequence of Calcium-dependent protein kinase 1 (Plasmodium falciparum (isolate 3D7)) (P62344 whole entry, looked up): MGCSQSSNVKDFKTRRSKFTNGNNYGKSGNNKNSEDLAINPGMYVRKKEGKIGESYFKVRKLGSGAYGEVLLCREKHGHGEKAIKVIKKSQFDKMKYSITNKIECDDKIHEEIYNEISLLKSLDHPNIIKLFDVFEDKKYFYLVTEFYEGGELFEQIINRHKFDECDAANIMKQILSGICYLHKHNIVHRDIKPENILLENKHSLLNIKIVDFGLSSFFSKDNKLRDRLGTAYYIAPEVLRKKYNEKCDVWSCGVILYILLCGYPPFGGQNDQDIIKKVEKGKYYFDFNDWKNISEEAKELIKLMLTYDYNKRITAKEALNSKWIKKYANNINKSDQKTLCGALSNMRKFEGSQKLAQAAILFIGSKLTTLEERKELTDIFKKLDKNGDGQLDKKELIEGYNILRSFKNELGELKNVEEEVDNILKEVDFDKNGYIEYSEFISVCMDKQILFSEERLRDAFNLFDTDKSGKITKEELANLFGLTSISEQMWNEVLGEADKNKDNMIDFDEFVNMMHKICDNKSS
Sequence of Calcium-dependent protein kinase 4 (Plasmodium falciparum (isolate 3D7)) (Q8IBS5 whole entry, looked up): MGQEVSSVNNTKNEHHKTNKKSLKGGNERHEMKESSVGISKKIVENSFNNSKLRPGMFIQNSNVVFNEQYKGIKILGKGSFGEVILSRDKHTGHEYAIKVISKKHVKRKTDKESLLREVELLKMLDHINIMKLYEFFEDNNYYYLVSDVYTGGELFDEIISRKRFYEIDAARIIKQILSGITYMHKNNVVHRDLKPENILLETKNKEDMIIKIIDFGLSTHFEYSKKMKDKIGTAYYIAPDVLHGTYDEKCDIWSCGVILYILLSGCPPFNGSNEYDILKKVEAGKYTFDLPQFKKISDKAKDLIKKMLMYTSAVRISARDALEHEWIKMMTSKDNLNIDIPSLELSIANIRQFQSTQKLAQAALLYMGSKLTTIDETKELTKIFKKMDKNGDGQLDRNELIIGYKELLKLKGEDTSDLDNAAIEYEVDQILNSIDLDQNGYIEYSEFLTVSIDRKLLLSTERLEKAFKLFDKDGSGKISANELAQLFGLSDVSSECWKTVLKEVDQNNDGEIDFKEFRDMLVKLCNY
Sequence of Plasmodium falciparum protein kinase 6 (PK6, PF3D7_1337100) (Q8IDW1 1-305): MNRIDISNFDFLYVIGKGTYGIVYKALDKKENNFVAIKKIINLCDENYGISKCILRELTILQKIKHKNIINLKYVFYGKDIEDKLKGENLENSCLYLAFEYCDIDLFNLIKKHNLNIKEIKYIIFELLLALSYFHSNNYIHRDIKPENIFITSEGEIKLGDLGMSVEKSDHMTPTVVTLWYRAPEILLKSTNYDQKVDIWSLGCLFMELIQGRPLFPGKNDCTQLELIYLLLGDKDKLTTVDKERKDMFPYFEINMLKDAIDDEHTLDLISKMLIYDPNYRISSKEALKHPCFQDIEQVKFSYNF
Sequence of L-lactate dehydrogenase (Plasmodium falciparum (isolate CDC / Honduras)) (Q27743 whole entry, looked up): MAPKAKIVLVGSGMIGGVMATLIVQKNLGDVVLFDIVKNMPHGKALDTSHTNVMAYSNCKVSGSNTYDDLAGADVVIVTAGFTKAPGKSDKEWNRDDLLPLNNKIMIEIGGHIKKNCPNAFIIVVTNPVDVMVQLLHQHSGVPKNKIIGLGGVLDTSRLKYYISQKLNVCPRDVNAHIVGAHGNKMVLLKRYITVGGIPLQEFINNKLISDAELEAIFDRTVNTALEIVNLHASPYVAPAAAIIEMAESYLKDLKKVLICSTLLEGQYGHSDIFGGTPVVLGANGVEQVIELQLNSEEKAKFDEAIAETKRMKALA
Sequence of Mitogen-activated protein kinase 7 (Homo sapiens) (Q13164 whole entry, looked up, the tested form may be a part): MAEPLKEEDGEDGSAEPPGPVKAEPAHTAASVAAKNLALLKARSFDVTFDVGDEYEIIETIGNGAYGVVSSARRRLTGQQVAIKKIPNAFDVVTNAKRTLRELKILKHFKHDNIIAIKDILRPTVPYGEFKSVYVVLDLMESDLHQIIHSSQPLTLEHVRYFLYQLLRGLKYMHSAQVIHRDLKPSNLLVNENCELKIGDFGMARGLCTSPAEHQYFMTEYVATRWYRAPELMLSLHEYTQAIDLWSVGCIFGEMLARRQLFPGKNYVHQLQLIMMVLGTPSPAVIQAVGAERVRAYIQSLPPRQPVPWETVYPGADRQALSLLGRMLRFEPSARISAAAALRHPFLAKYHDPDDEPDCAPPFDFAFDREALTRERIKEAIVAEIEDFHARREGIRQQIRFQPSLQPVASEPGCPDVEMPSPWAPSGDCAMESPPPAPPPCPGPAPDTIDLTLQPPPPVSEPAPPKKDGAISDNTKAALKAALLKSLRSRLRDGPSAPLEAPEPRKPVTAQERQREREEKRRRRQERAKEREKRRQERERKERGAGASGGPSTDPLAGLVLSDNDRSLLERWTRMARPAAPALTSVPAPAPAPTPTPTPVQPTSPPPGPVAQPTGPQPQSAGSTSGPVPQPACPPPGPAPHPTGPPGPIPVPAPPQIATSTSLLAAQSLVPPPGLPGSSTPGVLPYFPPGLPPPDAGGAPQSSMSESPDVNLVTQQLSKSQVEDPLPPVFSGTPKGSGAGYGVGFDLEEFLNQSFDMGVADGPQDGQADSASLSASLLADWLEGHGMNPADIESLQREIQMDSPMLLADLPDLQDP
Sequence of NAD(+) hydrolase SARM1 (Homo sapiens) (Q6SZW1 whole entry, looked up, the tested form may be a part): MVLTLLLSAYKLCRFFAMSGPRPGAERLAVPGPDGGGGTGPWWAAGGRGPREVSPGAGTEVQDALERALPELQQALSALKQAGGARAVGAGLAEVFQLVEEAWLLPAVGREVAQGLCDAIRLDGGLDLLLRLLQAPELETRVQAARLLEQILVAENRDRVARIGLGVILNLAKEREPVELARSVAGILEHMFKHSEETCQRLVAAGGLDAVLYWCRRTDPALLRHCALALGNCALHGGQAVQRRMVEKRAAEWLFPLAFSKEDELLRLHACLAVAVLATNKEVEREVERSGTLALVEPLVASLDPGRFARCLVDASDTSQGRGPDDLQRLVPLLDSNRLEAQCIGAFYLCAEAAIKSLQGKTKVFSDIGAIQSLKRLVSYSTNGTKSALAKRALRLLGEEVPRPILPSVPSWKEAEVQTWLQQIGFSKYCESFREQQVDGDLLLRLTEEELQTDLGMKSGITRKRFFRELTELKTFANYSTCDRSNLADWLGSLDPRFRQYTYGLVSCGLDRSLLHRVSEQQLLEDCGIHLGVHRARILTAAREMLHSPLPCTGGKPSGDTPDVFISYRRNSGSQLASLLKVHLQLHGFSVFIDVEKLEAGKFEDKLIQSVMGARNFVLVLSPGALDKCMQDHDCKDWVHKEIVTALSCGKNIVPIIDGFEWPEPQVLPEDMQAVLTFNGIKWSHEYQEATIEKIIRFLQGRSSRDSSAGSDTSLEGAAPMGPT

COc1ccc(C(C(=O)NC2CCN(C[C@H](O)c3ccnc4ccc(OC)cc34)CC2)N2CCN(Cc3ccccc3)CC2)cc1 (stereo not given in full)
inactive: inhibition [2] 18% | inhibition [3] -9% | outcome [5] | outcome [6] | outcome [7] | outcome [8]
active: growth inhibition [1] 72% | growth inhibition [4] 100%

N#Cc1ccc2c(c1)CN(CCC1CCC(NC(=O)/C=C/c3c[nH]c4ccccc34)CC1)CC2 (stereo not given)
active: growth inhibition [4] 92% and 97%
inactive: growth inhibition [1] 24% and 27% | inhibition [2] 10% and 20% | inhibition [3] -3% and -9% | outcome [5] | outcome [6] | outcome [7] | outcome [8]

COc1cc2c(Nc3ccc(NC(=O)c4ccccc4)cc3)ncnc2cc1OCCCN1CCOCC1
1900 and 3920: cell count [16, 36]
active: growth inhibition [1] 93% | growth inhibition [4] 99% | AC50 [10] 4680 nM | AC50 [11] 20900 nM | AC50 [12] 18700 nM | AC50 [13] 1320 nM | AC50 [14] 20900 nM | IC50 [15] 8330 nM
inactive: inhibition [2] 14% | inhibition [3] 5% | outcome [5] | outcome [6] | outcome [7] | outcome [8] | remaining activity [9] 94.5% | fold change [16, 33] 1.01 and 1.03 | z-score [17, 37] -0.661 | z-score [18] -0.64
1 and 1.45: fold change [16, 34]
1920 and 4040: cell count [16, 35]
0.628: z-score [17, 38]

Cc1cc(N[C@@H](Cc2ccccc2)C(=O)NC2CCCC2)nc(NCCc2cccs2)n1
inactive: growth inhibition [1] 14% | inhibition [2] -6% | inhibition [3] -2% | outcome [5] | outcome [6] | outcome [7] | outcome [8]
active: growth inhibition [4] 99%

N#Cc1cccc(NC(=O)Nc2ccc(CC(=O)N3CCc4cc(Cl)c(N5CCN(C/C=C/c6ccccc6)CC5)cc43)cc2)c1
inactive: inhibition [2] -4% | inhibition [3] -4% | outcome [5] | outcome [6] | outcome [7] | outcome [8]
active: growth inhibition [1] 61% | growth inhibition [4] 91%

O=C(NCCc1ccc(Cl)c(Cl)c1)c1ccc(CNC(=O)c2ccc(O)c(-c3ccc(Cl)c(Cl)c3)c2)cc1
inactive: growth inhibition [1] 3% | inhibition [2] 0% | inhibition [3] -6% | outcome [5] | outcome [6] | outcome [7] | outcome [8]
active: growth inhibition [4] 97%

COc1cc2c(cc1S(=O)(=O)c1ccc(NC(=O)c3cc4ccccc4s3)cc1)CCN(C)CC2
inactive: inhibition [2] 21% | inhibition [3] 2% | outcome [5] | outcome [6] | outcome [7] | outcome [8]
active: growth inhibition [1] 88% | growth inhibition [4] 100%

CS(=O)(=O)CCNCc1nc(-c2ccc3ncnc(Nc4ccc(OCc5cccc(F)c5)c(Cl)c4)c3c2)cs1
0.867: fold change [16, 34]
active: growth inhibition [4] 98%
inactive: growth inhibition [1] 34% | inhibition [2] 8% | inhibition [3] -3% | outcome [5] | outcome [6] | outcome [7] | outcome [8] | remaining activity [9] 122% | fold change [16, 33] 0.987 | z-score [18] -0.46
7720: cell count [16, 35]
7820: cell count [16, 36]

CCS(=O)(=O)Nc1ccc2[nH]c(O)c(C(=Nc3ccc(CN4CCCCC4)cc3)c3ccccc3)c2c1
720: cell count [16, 35]
0.435: fold change [16, 34]
-2.81: z-score [17, 38]
active: growth inhibition [1] 74% | inhibition [2] 53% | growth inhibition [4] 87% | AC50 [10] 263 nM | AC50 [19] 662 nM | AC50 [11] 5900 nM | AC50 [12] 5900 nM | AC50 [20] 263 nM | AC50 [13] 83.3 nM | AC50 [14] 742 nM | IC50 [15] 468 nM
inactive: inhibition [3] 6% | outcome [5] | outcome [6] | outcome [7] | outcome [8] | fold change [16, 33] 1 | z-score [17, 37] 0.158
718: cell count [16, 36]

COc1ccc(-c2cccc(NC(=O)c3ccc(F)cc3)c2)cc1CNC(C)C
active: growth inhibition [4] 83%
inactive: growth inhibition [1] 9% | inhibition [2] 32% | inhibition [3] 1% | outcome [5] | outcome [6] | outcome [7] | outcome [8]

O=C(Nc1cccc(CN2CCCN(Cc3ccc(O)cc3)CC2)c1)c1cccc(Cl)c1
active: growth inhibition [4] 96%
inactive: growth inhibition [1] 41% | inhibition [2] 10% | inhibition [3] 5% | outcome [5] | outcome [6] | outcome [7] | outcome [8]

FC(F)(F)c1ccc2nccc(NN=Cc3ccc(Cl)cc3)c2c1
active: growth inhibition [1] 53% | growth inhibition [4] 102%
inactive: inhibition [2] 5% | inhibition [3] -2% | outcome [5] | outcome [6] | outcome [7] | outcome [8]

C=C[C@H]1CN2CC[C@H]1C[C@@H]2[C@@H](O)c1ccnc2ccc(OC)cc12
inactive: inhibition [2] -11% | inhibition [3] -3% | outcome [5] | outcome [6] | outcome [7] | outcome [8] | red/green cell ratio (normalised) ([30]; actives lie on both sides, counts scaled to control wells, 1 = unselective) 1.14 | fold change [16, 33] 0.965 and 0.96 and 0.929 | z-score [17, 37] 0.598 | remaining NAD [31] 10 nM | luciferase signal [32] 84 AU | z-score [18] 0.055
0.401: z-score [17, 38]
9710 and 7980 and 11400: cell count [16, 35]
10100 and 8310 and 12200: cell count [16, 36]
1.07: normalised cell number ([30]; measured here: epithelial PC-3E GFP cell survival)
1.24: aggregation suppression score [28]
12.1%: glutamate uptake change [26]
-0.47: rescue above control [23]
2: inclusion score [27]
active: growth inhibition [1] 95% | growth inhibition [4] 98% | mean signal [29] 302
12.3%: inhibition [21]
1.3: score [22]
54.5%: inhibition of aggregation [25]
1.22: normalised cell number ([30]; measured here: mesenchymal TEM4-18 mCherry cell survival)
1.12: cytochrome c release ratio [24]
1.07 and 0.67 and 3.94: fold change [16, 34]

CN(C)CCCSc1ccccc1NC(=O)C=Cc1ccccc1
1.81: fold change [16, 34]
inactive: growth inhibition [1] -3% | inhibition [2] -4% | inhibition [3] -5% | outcome [5] | outcome [6] | outcome [7] | outcome [8] | fold change [16, 33] 0.957 | z-score [18] -0.13
9280: cell count [16, 36]
active: growth inhibition [4] 85%
8880: cell count [16, 35]

CN(C)CCNC(=O)N1CCCN(c2ncnc3cc(-c4ccccc4)sc23)CC1
active: growth inhibition [4] 96%
inactive: growth inhibition [1] 37% | inhibition [2] 5% | inhibition [3] 5% | outcome [5] | outcome [6] | outcome [7] | outcome [8]
